Screening data deposited in PubChem by several laboratories.
The list is not random: actives were taken first. Their share in the collection is about 5%.
CHT PAM: allosteric activators of human choline transporter CHT; CHT-expressing cells, membrane potential dye, choline EC20; active compounds read high; LV-AA mutant CHT in HEK293 cells; actives 0.49% (n = 310,000); B-score at 10 µM;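 active = initial fluorescence not abnormally high and integrated response B-score, plate-corrected, over 3 SD above library mean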
PREPL inh: inhibitors of human prolyl oligopeptidase-like enzyme PREPL; Q4J6C6; recombinant PREPL, fluorescence polarization activity-based probe; inhibition, % at 5.96 µM; actives 0.68% (n = 320,000); AID 2751; in the data active = inhibition above about 43%
Target sequence (Q4J6C6 whole entry, looked up): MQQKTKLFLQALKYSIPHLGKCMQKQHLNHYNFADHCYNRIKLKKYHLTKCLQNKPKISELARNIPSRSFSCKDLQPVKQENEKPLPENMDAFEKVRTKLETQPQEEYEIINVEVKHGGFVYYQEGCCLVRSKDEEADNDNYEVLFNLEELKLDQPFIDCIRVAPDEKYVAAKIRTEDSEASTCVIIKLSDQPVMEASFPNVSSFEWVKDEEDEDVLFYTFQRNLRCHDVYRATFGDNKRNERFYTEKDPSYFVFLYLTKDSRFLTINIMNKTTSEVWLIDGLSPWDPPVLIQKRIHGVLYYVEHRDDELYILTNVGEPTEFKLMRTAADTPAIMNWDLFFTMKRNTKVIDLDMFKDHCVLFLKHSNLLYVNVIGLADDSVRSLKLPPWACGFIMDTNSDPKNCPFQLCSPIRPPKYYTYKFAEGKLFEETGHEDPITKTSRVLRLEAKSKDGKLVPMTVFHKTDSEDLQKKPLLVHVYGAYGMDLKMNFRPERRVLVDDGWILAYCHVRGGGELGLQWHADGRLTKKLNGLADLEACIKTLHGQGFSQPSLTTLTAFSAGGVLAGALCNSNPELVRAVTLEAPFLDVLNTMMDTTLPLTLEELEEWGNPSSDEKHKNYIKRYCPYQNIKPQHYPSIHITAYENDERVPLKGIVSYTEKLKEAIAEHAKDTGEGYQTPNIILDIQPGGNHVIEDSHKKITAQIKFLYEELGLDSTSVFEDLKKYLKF
CHT inh: human CHT choline transport inhibition; Q9GZV3; CHT-expressing cells, membrane potential dye, choline response; active compounds read low; B-score at 10 µM; actives 0.86% (n = 310,000); AID 488975;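 active = B-score over 3 SD under the library average, and starting fluorescence ratio not unusually high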;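 note: choline stimulus applied at its EC90 after an EC20 pre-addition; B-score computed on integrated fluorescence ratio after choline addition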
ALR inh: inhibitors of human sulfhydryl oxidase ALR. P55789. purified ALR, DTT oxidation, H2O2 HRP-luminol luminescence. inhibition, % (test concentration not listed). actives 3.8% (n = 290,000). AID 485317;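 active = mean replicate inhibition above about 79%, with every replicate also reaching it, limit read from the data; inconclusive = only one of the two criteria met; inactive = mean below limit and not every replicate reaching it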
AI-2 QS mod: modulates the Vibrio harveyi AI-2 quorum sensing system; Vibrio harveyi JMH597 AI-2 luminescence/OD600 ratio, 9 h; active compounds read low; strain lacks LuxN and CqsS sensors; 0 = neutral-control median; activity change, % at 7.5 µM; actives 0.4% (n = 300,000); AID 2094; in the data active = activity change below about -75%, passing the limit was not always enough; inconclusive = no clear call, values can overlap the other calls;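 note: luminescence divided by OD600 gain over 9 h not by final OD600 alone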
CHT block conf: confirmation of human choline transporter CHT inhibitors; shares compounds with CHT inh; CHT-expressing cells, choline membrane potential dye; LV-to-AA substituted CHT, HEK293 cells; CHT activity remaining % of control (active compounds read low), % at 10 µM; actives 70% (n = 2,400); AID 493221;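 active = choline transporter activity left, mean of duplicates at 10 µM, below buffer-only control mean minus 3 SD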;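 note: depolarization triggered by choline at its EC90 following an EC20 pre-addition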
HEK293 CHT ctr: counter-screen for CHT inhibitors: effect in parental HEK293 cells. AID 493222. actives 4% (n = 2,400). membrane potential ratio readout (active if shifted either direction beyond buffer ±3SD; no single direction) at 10 µM. shares compounds with CHT inh. membrane potential dye, choline response; active = decrease or increase beyond buffer ±3SD;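 note: parental cells lack the transporter so any hit is non-specific; ratio is peak minus trough fluorescence over baseline after EC90 choline challenge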
Large screens that a line does not name were inactive (follow-up assays come after a bar, where shown).

COc1ccc(OCCCC(=O)Nc2ccc(S(=O)(=O)N3CCOCC3)cc2)cc1	none (no result: CHT PAM, CHT inh, AI-2 QS mod)
NC(=O)c1nc[nH]c1C(=O)Nc1cccc(NC(=O)c2cccc(C(F)(F)F)c2)c1	none (no result: CHT PAM, CHT inh, AI-2 QS mod)
COc1cccc(CN(C)C(=O)c2ccc(OCC(=O)N3CCOCC3)c(OC)c2)c1	none (no result: CHT PAM, CHT inh, AI-2 QS mod)
CCCS(=O)(=O)c1ccc(COC(=O)Cc2ccc([N+](=O)[O-])cc2)cc1	none
Cc1[nH]n(-c2ccccc2)c(=O)c1C(c1cccc([N+](=O)[O-])c1O)c1c(C)[nH]n(-c2ccccc2)c1=O	CHT inh -7.2 | CHT block conf -6.2% | HEK293 CHT ctr inactive
CCc1nnc(NS(=O)(=O)c2ccc(NC(=O)c3cccc(Br)c3)cc2)s1	CHT inh -7.04 (no result: ALR inh) | CHT block conf 47.7% | HEK293 CHT ctr inactive
C[C@H](NC(=O)OC(C)(C)C)c1nnc(SCC(=O)c2ccc(Cl)cc2)o1	CHT inh -5.29 (no result: ALR inh) | CHT block conf 68.8% | HEK293 CHT ctr inactive
COC(=O)c1ccc(NC(=O)CSCc2ccc(C)cc2)cc1	none
CC(C)(C)c1ccc(-c2nnc(N)s2)cc1	CHT inh -6 | CHT block conf inactive | HEK293 CHT ctr inactive
O=C(CSc1n[nH]c(-c2ccccc2)n1)Nc1ncc(Br)cc1Br	CHT inh -6.5 | CHT block conf 57% | HEK293 CHT ctr inactive
CC(C)(C)N(NC(=O)Nc1ccccc1)C(=O)c1ccccc1	CHT inh -6.1 | CHT block conf inactive | HEK293 CHT ctr inactive
Cc1ccc(N2C(=O)Nc3ccccc3C2(O)C(=O)N2CCN(c3ccccn3)CC2)cc1C (stereo unspecified)	none
Cc1cc(NC(=O)CN2C(=O)NC(CC(C)C)C2=O)ccc1Br (stereo unspecified)	none (no result: CHT PAM, CHT inh, AI-2 QS mod)
O=C(/C=C/c1ccccc1)NC1CCCc2ccccc21 (stereo unspecified)	none
CC1=NN(C(=O)c2ccc(Br)cc2)C(O)(C(F)(F)OC(F)(F)F)C1 (stereo unspecified)	CHT inh -5.14 (no result: ALR inh) | CHT block conf 44.0% | HEK293 CHT ctr inactive
CCC(C(=O)NC(C)CCc1ccccc1)n1nc(C)n2c(cc3occc32)c1=O (stereo unspecified)	CHT inh -11.3 | CHT block conf inactive | HEK293 CHT ctr -8.54
Cc1ccc(S(=O)(=O)n2nccc2-c2c(-c3ccc(Cl)cc3)noc2C)cc1	none (no result: ALR inh)
Cc1ccccc1N1CCN(CCC(=O)Nc2ccc(F)cc2)CC1	none
O=C(CCc1ccc(S(=O)(=O)N2CCOCC2)cc1)N/N=C/c1ccc(O)c(O)c1O	CHT inh -12, ALR inh 99 | CHT block conf inactive | HEK293 CHT ctr inactive
CC1CCN(S(=O)(=O)c2ccc3c(c2)c(=O)c(C(=O)NC2CCCC2)cn3C)CC1	CHT inh -7.3 | CHT block conf 52% | HEK293 CHT ctr inactive
O=C(Nc1cc(Cl)ccc1-n1cncn1)c1ccc([N+](=O)[O-])s1	AI-2 QS mod inconclusive
Cc1cccc(N=N/C(=C\O)C(=O)c2cccs2)c1	none
CCc1ccc(OCC(=O)N2CCN(c3ccccc3F)CC2)cc1	CHT inh -5.5 | CHT block conf inactive | HEK293 CHT ctr inactive
COc1ccc(-n2c(=S)[nH]c3cc(C(=O)NCCCN4CCOCC4)ccc3c2=O)cc1	CHT inh -5.2 (no result: AI-2 QS mod) | CHT block conf 47% | HEK293 CHT ctr inactive
Cc1sc2nc(SCCN(C)C)n(-c3ccccc3)c(=O)c2c1-c1ccc(F)cc1	CHT inh -5.9 | CHT block conf 26% | HEK293 CHT ctr inactive
CSc1ccc(/C=C2\C(=N)N3N=C(CC(=O)N4CCOCC4)SC3=NC2=O)cc1	none
COc1ccc(CN(CCC(c2ccccc2)c2ccc(OC(C)C)cc2)C(=O)CCl)cc1OC (stereo unspecified)	none
COc1ccc(NC2CCCN(C(=O)CSc3ccccc3)C2)cc1OC (stereo unspecified)	none
COc1ccc(C(CC(=O)N2CCOCC2)c2c(OC)cc(OC)c3c(-c4ccccc4)cc(=O)oc23)cc1 (stereo unspecified)	none
COc1cccc(/C=C2\SC(=S)N(NS(=O)(=O)c3ccccc3)C2=O)c1OC	CHT inh -5.7, ALR inh 97 | CHT block conf 44% | HEK293 CHT ctr inactive
Fc1cccc(-c2nnn3c2nc(Cl)c2ccccc23)c1	none (no result: CHT PAM, PREPL inh, CHT inh, ALR inh)
CN(C)S(=O)(=O)N1CCc2ccc(NC(=O)c3ccc(C(F)(F)F)cc3)cc2C1	none (no result: ALR inh)
CS(=O)(=O)c1ccc(C(=O)Nc2ccc(-c3nc4ccccc4[nH]3)cc2)cc1	none
COCCNC(=S)N/N=C(\C)c1ccc(-n2ccnc2)cc1	none
CSc1ccc(CCNC(=O)CCc2nnc3ccc(N4CCCC4)nn23)cc1	CHT inh -5.3 | CHT block conf inactive | HEK293 CHT ctr inactive
CC(NC(=O)CN(c1cccc(C(F)(F)F)c1)S(=O)(=O)c1ccc(Cl)c([N+](=O)[O-])c1)c1ccccc1 (stereo unspecified)	CHT inh -6.17 | CHT block conf inactive | HEK293 CHT ctr inactive
O=C(NCCCN1CCOCC1)c1ccc(Cl)c(S(=O)(=O)N2CCCCCC2)c1	CHT inh -8.3 | CHT block conf 37% | HEK293 CHT ctr inactive
N#C/C(=C/c1ccc([N+](=O)[O-])cc1)C(=O)Nc1ccccc1O	ALR inh inconclusive
CCc1nnc(NS(=O)(=O)c2ccc(NC(=O)c3cc(Cl)ccc3Cl)cc2)s1	CHT inh -6.07 | CHT block conf 30.2% | HEK293 CHT ctr inactive
COc1ccc(-c2ccc(SCC(=O)Nc3nccs3)nn2)cc1OC	none
COc1ccc(-c2cc(=O)oc(-c3cccc(C)c3)n2)cc1	CHT inh -13.7 | CHT block conf inactive | HEK293 CHT ctr inactive
CCn1cc(C(=O)N2CCCCC2)c(=O)c2cc(S(=O)(=O)N3CCC(C)CC3)ccc21	CHT inh -6.2 (no result: ALR inh) | CHT block conf 34% | HEK293 CHT ctr inactive
O=C(N/N=C/C=C/c1ccccc1[N+](=O)[O-])c1cc(-c2cccnc2)nc2ccccc12	CHT inh -9.2 | CHT block conf inactive | HEK293 CHT ctr inactive
Nc1ccccc1NC1=CC(=O)CC(c2ccccc2)C1 (stereo unspecified)	none
CN(c1ccc([N+](=O)[O-])cc1/C=N/NC(=O)COc1ccccc1)C1CCCCC1	none
CC(=O)Nc1ccc(Nc2cc(C)c3ccccc3n2)cc1	CHT inh -6.4 (no result: ALR inh) | CHT block conf 46% | HEK293 CHT ctr inactive
Cc1ccc(S(=O)(=O)Nc2nnc(C(C)(C)C)s2)cc1	none (no result: PREPL inh)
O=C(O)c1cccc2c1/C(=N/Nc1ccc([N+](=O)[O-])cc1[N+](=O)[O-])c1ccccc1-2	CHT inh -6.2 (no result: ALR inh) | CHT block conf 69% | HEK293 CHT ctr inactive
CCN(CC)S(=O)(=O)c1cc(NC(=O)CNc2cccc(S(=O)(=O)N3CCOCC3)c2)ccc1C	none
Cc1ccc(S(=O)(=O)NC(=O)COc2cc(C)ccc2C(C)C)cc1	CHT inh -5.87 | CHT block conf 49.5% | HEK293 CHT ctr inactive
COC(=O)c1c(C)n(-c2ccc(OC)cc2)c2ccc(O)cc12	none
